These results are taken from PubChem BioAssay AID651650 (Sanford-Burnham Center for Chemical Genomics, 2012).

One may read the inhibition as the relative decrease from the control value, in per cent.

The target in the experiment is Neuropilin-1 (Homo sapiens) (UniProt O14786). The experiment can be described thus: NRP-1 b1b2 CendR peptide binding inhibitors, dose response, biochemical, FP and AlphaScreen panel (AID 651650). As to conditions: NRP-1 b1b2 / RPARPAR peptide binding, FP or AlphaScreen; run 1, at 100 µM (top of the series).
Sequence of Neuropilin-1 (Homo sapiens) (O14786 whole entry, looked up): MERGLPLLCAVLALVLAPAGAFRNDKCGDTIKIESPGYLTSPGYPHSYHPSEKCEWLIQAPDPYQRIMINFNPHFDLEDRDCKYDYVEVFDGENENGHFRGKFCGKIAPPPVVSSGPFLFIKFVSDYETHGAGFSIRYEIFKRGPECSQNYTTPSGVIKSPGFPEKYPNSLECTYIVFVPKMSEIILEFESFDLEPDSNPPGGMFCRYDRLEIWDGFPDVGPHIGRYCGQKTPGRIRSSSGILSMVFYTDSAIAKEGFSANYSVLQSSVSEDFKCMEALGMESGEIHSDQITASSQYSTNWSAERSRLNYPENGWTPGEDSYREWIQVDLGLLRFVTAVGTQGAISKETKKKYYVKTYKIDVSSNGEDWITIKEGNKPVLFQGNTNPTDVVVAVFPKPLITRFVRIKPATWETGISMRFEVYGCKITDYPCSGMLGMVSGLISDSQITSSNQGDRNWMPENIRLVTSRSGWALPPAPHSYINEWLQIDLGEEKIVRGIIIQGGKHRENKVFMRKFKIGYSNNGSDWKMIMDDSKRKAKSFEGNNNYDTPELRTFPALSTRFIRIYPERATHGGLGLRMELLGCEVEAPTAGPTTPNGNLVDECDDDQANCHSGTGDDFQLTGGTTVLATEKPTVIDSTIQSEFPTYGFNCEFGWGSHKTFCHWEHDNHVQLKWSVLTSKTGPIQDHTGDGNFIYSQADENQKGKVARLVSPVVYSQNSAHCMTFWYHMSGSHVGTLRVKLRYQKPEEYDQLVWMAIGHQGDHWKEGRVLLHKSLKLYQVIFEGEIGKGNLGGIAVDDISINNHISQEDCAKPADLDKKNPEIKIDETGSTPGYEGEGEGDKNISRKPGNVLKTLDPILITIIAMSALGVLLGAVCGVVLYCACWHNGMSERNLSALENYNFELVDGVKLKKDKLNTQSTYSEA
Take `Cc1ccc(Cl)c(NC(=O)CSc2cccc[n+]2[O-])c1Cl`: the inhibition was -8.97%. In the case of `Cn1c(=O)c2[nH]c(COc3ccccc3)nc2n(C)c1=O` it was 16.6%; in that of `CCC1Nc2ncnc(N3CCCCC3)c2N(Cc2ccc(C)cc2)C1=O` (stereo not drawn), 18.8%. For `O=C(O/N=C1/CCSc2ccccc21)c1ccccc1`, the inhibition is 17.1%. With `COc1cccc(OCC(=O)NNC(=S)Nc2ccc(Cl)cc2Cl)c1`, the inhibition turned out to be 27.2%. Turning to `OCCNc1ncnc2ccc(Br)cc12`, the inhibition came out at 66.8%. The same measure for `COc1ccc(C(=O)N[C@H](C(=O)Nc2nc3c(s2)CCCC3)C(C)C)cc1`: 22.5%. In the case of `CC1CCC(NC(=O)CSc2nncn2C)CC1` (stereo not drawn) it was 19.2%; in that of `CCOC(=O)Cn1c(=O)n(Cc2ccco2)c(=O)c2ccc(C(=O)NC3CCCC3)cc21`, 61%; in that of `O=C(CSc1nc2ccccc2n1Cc1ccccc1Cl)N/N=C/c1ccccc1C(=O)O`, 84.6%. Take `COc1cc(C(=O)NCc2ccccc2)cc(Br)c1OC`: the inhibition is -10%. In the case of `C#CCCOC(=O)N1C2=NC(C(=O)OC)=C(C(=O)OC)[C@@H]3N(C)c4ccccc4[C@]23C[C@H]1CO` it was 74.8%; in that of `CC(C)C1=C2CCCCC2NC(=O)N1` (stereo not drawn), 32.2%; in that of `CCCNC(=O)[C@H]1N2C(=O)c3c(ccc(OC)c3OC)C2SC1(C)C` (stereo partly drawn), 51.5%. In the case of `O=C1c2cc([N+](=O)[O-])cc3cc([N+](=O)[O-])cc(c23)C(=O)N1c1ccccn1` it was 17.2%; in that of `Cn1c(=O)c2c(ncn2CC(COCc2ccccc2)OCc2ccccc2)n(C)c1=O` (stereo not drawn), 54.8%; in that of `Cc1ccc(Cl)cc1N1CCN(C(=O)c2cccc3c(=O)c(C)c(-c4ccccc4)oc23)CC1`, 20.7%. In the case of `Clc1nc(-c2ccccn2)nc2scc(-c3ccccc3)c12` it was 7.99%.
